Source: PubChem BioAssay (Tox21)
Where “and” joins values, the source holds several entries; their conditions need not be identical. Equal values may be shown once. Results filed as inconclusive are left out. Where a call stands in place of a potency, no number is given. More than one record can exist for a structure, and the calls need not agree. Calls of active or inactive are those of the source. Unless noted, calls follow the shape of the full dose curve.

The molecules below were run against Acetylcholinesterase (Homo sapiens) (UniProt P22303) (assay: Acetylcholinesterase (AChE) small molecule antagonists: fluorescence cell-based qHTS assay (AID 1347398; also: nearly all actives have a fitted effect of over 50% in size)). Settings: SH-SY5Y cells; Potency: AChE activity; series mostly up to 115 µM; activity change, negative = inhibition: at the top concentration.
How it was run: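 Cellular AChE activity read as thiocholine from acetylthiocholine hydrolysis, detected by Thiolite Green fluorescence at 490/520 nm after 40 min at room temperature. Compounds were pre-incubated 30 min at 37 C on adherent SH-SY5Y cells.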
Potency is read from the fitted curve at half-maximal effect.

Chain of Acetylcholinesterase (Homo sapiens) (P22303 whole entry, looked up): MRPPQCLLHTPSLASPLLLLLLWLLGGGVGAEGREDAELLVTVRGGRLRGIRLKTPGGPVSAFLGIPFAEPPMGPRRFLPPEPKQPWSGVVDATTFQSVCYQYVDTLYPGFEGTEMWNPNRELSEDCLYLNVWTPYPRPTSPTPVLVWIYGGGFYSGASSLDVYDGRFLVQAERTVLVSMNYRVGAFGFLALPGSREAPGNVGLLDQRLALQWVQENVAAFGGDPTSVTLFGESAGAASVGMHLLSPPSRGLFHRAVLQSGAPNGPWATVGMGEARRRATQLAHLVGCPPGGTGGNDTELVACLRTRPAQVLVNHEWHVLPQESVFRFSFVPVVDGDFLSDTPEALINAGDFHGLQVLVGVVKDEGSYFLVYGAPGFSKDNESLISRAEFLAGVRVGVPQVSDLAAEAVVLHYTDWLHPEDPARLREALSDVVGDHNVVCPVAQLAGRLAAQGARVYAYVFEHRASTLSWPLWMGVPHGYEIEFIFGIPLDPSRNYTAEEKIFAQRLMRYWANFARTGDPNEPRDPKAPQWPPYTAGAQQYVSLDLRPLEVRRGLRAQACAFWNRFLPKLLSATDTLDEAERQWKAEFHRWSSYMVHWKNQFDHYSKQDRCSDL

SMILES | Potency | activity change, negative = inhibition
CCCCCCCCCCCC(=O)O | inactive | 
C[C@]12CCC(=O)C=C1CC[C@@H]1[C@@H]2CC[C@]2(C)C(=O)CC[C@@H]12 |  | -22.9% [at 53.7 µM] (inactive)
CC(=O)[O][Hg][c]1ccccc1 | 62.7 µM (active) and 56.4 µM (active) | 
C=CCOC(Cn1ccnc1)c1ccc(Cl)cc1Cl (stereo not given) |  | -18.1% [at 53.7 µM] (inactive)
CC(Cl)(Cl)C(=O)O | inactive | 
O=C(O)C(Cl)(Cl)Cl | inactive | 
Nc1ccc(-c2ccc(N)c(Cl)c2)cc1Cl | inactive | 
CCCn1cc[n+](C)c1 | inactive | 
O=C(O)CCl | inactive | 
O=C(O)C(Cl)Cl | inactive | 
CCOP(=S)(OCC)Oc1ccc2c(C)c(Cl)c(=O)oc2c1 | 12.8 µM (active) and 25.2 µM (active) and inactive | 
C1CCC(NC2CCCCC2)CC1 | inactive | 
O=C(O)c1nc(Cl)ccc1Cl | inactive | 
Nc1ccc(Cl)cc1 | inactive | 
Cc1cc(-c2ccc(N)c(C)c2)ccc1N | inactive | 
O=c1[nH]c(=O)n(Cl)c(=O)n1Cl | inactive | 
CCNc1nc(Cl)nc(NCC)n1 | inactive | 
Oc1ccccc1-c1ccccc1 | inactive | 
OCCOc1ccccc1 | inactive | 
COP(=O)(OC)OC=C(Cl)Cl |  | -24.7% (inactive)
O=P1(N(CCCl)CCCl)NCCCO1 (stereo not given) | inactive | 
COCC(=O)N(c1c(C)cccc1C)C(C)C(=O)OC (stereo not given) | inactive | 
Nc1ccc(-c2ccc(N)cc2)cc1 | inactive | 
CCCCCCCCCCCCOS(=O)(=O)O | inactive | 
CCCC[N+]1(C)CCCCC1 | inactive | 

What follows are molecules tested against Acetylcholinesterase (Homo sapiens) (UniProt P22303) (assay: Acetylcholinesterase (AChE) small molecule antagonists: enzyme-based qHTS assay with human liver microsomes (AID 1347399; also: nearly all actives have a fitted effect of over 60% in size)). Settings: Potency: qHTS inhibition; series mostly up to 115 µM; activity change, negative = inhibition: at the top concentration.
How it was run: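 Recombinant human AChE (50 mU/mL in the enzyme mix) and human liver microsomes (0.25 mg/mL final) were preincubated with compound and NADPH (0.25 mg/mL final) for 30 min at 37 C. Acetylthiocholine/DTNB was then added; thiocholine was read colorimetrically after 10 min at room temperature.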

SMILES | Potency
CCCCCCCCCCCC(=O)O | inactive
C[C@]12CCC(=O)C=C1CC[C@@H]1[C@@H]2CC[C@]2(C)C(=O)CC[C@@H]12 | inactive
CC(=O)[O][Hg][c]1ccccc1 | inactive
C=CCOC(Cn1ccnc1)c1ccc(Cl)cc1Cl (stereo not given) | inactive
CC(Cl)(Cl)C(=O)O | inactive
O=C(O)C(Cl)(Cl)Cl | inactive
Nc1ccc(-c2ccc(N)c(Cl)c2)cc1Cl | inactive
CCCn1cc[n+](C)c1 | inactive
O=C(O)CCl | inactive
O=C(O)C(Cl)Cl | inactive
CCOP(=S)(OCC)Oc1ccc2c(C)c(Cl)c(=O)oc2c1 | 1.8 µM (active) and 633 nM (active) and inactive
C1CCC(NC2CCCCC2)CC1 | inactive
O=C(O)c1nc(Cl)ccc1Cl | inactive
Nc1ccc(Cl)cc1 | inactive
Cc1cc(-c2ccc(N)c(C)c2)ccc1N | inactive
O=c1[nH]c(=O)n(Cl)c(=O)n1Cl | inactive
CCNc1nc(Cl)nc(NCC)n1 | inactive
Oc1ccccc1-c1ccccc1 | inactive
OCCOc1ccccc1 | inactive
COP(=O)(OC)OC=C(Cl)Cl | inactive
O=P1(N(CCCl)CCCl)NCCCO1 (stereo not given) | inactive
COCC(=O)N(c1c(C)cccc1C)C(C)C(=O)OC (stereo not given) | inactive
Nc1ccc(-c2ccc(N)cc2)cc1 | inactive
CCCCCCCCCCCCOS(=O)(=O)O | inactive
CCCC[N+]1(C)CCCCC1 | inactive

The molecules below were run against Cytochrome P450 2D6 (Homo sapiens) (UniProt P10635) (assay: Cytochrome P450 Family 2 Subfamily D Member 6 (CYP2D6) small molecule antagonists: luciferase reporter qHTS assay (AID 1671196; active = well fitted inhibition curve with a large enough effect in the repeat runs; also: nearly all actives have a fitted effect of over 50% in size)). Settings: P450-Glo CYP2D6 enzyme assay, luciferin luminescence, 1 h; series mostly up to 115 µM; activity change, negative = inhibition: at the top concentration.
How it was run: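 Enzyme and proluciferin substrate were first combined with test chemical for 10 min at room temperature. Adding NADPH regeneration solution started a 1 h reaction, stopped with luciferin detection reagent and read by luminescence 20 min later.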

Chain of Cytochrome P450 2D6 (Homo sapiens) (P10635 whole entry, looked up): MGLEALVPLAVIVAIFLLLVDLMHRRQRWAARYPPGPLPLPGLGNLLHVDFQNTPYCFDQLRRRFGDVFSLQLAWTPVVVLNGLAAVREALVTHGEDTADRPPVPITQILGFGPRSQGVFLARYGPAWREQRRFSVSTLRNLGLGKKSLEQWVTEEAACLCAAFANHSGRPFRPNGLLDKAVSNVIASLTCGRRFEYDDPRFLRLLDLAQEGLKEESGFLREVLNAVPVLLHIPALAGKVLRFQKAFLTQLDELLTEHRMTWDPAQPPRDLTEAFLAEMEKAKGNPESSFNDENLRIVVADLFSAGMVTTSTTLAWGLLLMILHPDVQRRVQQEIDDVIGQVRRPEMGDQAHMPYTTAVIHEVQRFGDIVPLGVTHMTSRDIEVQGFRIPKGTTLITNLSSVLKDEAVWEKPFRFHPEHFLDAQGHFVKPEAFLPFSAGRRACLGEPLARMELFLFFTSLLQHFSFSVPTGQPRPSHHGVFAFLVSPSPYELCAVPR

SMILES | Potency | activity change, negative = inhibition
CCCCCCCCCCCC(=O)O | inactive | 
C[C@]12CCC(=O)C=C1CC[C@@H]1[C@@H]2CC[C@]2(C)C(=O)CC[C@@H]12 | inactive | 
CC(=O)[O][Hg][c]1ccccc1 | 353 nM (active) and 564 nM (active) and 1.74 µM (active) | 
CN(C)[C@@H]1C(=O)C(C(N)=O)=C(O)[C@@]2(O)C(=O)C3=C(O)c4c(O)cccc4[C@@](C)(O)[C@H]3[C@H](O)[C@@H]12 | inactive | 
CC(Cl)(Cl)C(=O)O | inactive | 
O=C(O)C(Cl)(Cl)Cl | inactive | 
Nc1ccc(-c2ccc(N)c(Cl)c2)cc1Cl | inactive | 
CCCn1cc[n+](C)c1 | 80.4 µM (active) and inactive | 
O=C(O)CCl | inactive | 
O=C(O)C(Cl)Cl | 29.1 µM (active) and inactive | 
CCOP(=S)(OCC)Oc1ccc2c(C)c(Cl)c(=O)oc2c1 | 5.08 µM (active) and 15.9 µM (active) | 
C1CCC(NC2CCCCC2)CC1 | 1.47 µM (active) and 252 nM (active) and 246 nM (active) | 
O=C(O)c1nc(Cl)ccc1Cl | inactive | 
Nc1ccc(Cl)cc1 | 20 µM (active) and 31.7 µM (active) and 60.8 µM (active) | 
Cc1cc(-c2ccc(N)c(C)c2)ccc1N | 3.21 µM (active) [middle of 4 runs] | 
O=c1[nH]c(=O)n(Cl)c(=O)n1Cl | inactive | 
CCNc1nc(Cl)nc(NCC)n1 | inactive | 
Oc1ccccc1-c1ccccc1 | 39.9 µM (active) | 
OCCOc1ccccc1 | inactive | 
COP(=O)(OC)OC=C(Cl)Cl | inactive | 
O=P1(N(CCCl)CCCl)NCCCO1 (stereo not given) | inactive | 
COCC(=O)N(c1c(C)cccc1C)C(C)C(=O)OC (stereo not given) | inactive | 
Nc1ccc(-c2ccc(N)cc2)cc1 |  | -20.2% (inactive)
CCCCCCCCCCCCOS(=O)(=O)O | inactive | 
CCCC[N+]1(C)CCCCC1 | inactive | 
